According to paper PMC4336329 (PLoS ONE, 2015):
Screen size: about 310,000 compounds; about 14,000 (4.5%) showed an effect of 50% or more. Effects have a minus sign here. The full list was thinned out, with strong results kept by preference.

What follows are molecules tested against human ether-à-go-go-related gene (hERG) potassium channel (human, UniProt Q12809) (assay: primary screen, population patch clamp on CHO cells stably expressing hERG; higher = less effect of the substance).
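Note: peak tail current of the secondary pulse compared with the same well before compound.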

Sequence of human ether-à-go-go-related gene (hERG) potassium channel (Q12809 whole entry, looked up): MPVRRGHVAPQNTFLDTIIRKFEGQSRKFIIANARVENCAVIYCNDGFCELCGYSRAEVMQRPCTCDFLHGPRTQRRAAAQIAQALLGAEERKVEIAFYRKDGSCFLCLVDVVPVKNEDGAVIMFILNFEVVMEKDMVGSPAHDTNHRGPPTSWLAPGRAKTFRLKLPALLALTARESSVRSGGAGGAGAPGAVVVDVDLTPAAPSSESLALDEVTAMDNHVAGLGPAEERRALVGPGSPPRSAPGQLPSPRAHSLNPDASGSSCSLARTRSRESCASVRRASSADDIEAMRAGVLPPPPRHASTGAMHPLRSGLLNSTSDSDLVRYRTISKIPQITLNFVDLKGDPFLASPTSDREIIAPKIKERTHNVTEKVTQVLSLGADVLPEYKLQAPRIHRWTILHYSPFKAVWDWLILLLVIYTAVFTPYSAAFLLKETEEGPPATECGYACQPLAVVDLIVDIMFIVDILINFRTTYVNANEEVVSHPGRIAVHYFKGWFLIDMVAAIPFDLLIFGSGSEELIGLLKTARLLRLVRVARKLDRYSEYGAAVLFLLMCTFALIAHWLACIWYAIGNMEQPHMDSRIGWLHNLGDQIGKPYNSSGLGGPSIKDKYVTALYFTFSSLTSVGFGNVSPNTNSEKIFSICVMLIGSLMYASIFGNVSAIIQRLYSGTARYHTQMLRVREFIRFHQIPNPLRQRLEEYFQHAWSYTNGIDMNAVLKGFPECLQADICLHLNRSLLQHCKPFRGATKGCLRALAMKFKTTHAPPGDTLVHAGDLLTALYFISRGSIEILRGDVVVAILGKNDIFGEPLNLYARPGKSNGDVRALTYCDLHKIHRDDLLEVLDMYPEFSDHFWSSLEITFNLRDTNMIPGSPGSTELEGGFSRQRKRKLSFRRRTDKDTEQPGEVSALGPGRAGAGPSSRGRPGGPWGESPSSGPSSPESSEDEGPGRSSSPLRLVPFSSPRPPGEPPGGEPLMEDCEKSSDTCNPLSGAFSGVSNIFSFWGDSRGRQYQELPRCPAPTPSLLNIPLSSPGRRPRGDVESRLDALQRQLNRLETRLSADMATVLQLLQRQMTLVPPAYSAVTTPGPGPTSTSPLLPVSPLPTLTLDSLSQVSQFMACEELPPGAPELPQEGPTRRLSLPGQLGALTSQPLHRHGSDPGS

In order of falling “hERG current change (%, negative = inhibition) at 10uM” value:
1. CN(C)P(=O)(NC(=O)c1cccn1C)N(C)C  47.3%
2. COc1cc2c3nnc(-c4ccc(F)cc4)c-3cn(Cc3cccc(F)c3)c2cc1OC  29.7%
3. CC(C)CNS(=O)(=O)c1ccc(CCC(=O)N2CCCC2)cc1  24.4%
4. CCOc1ccc(NC(=O)NC(C)c2ccc3c(c2)OCO3)cc1 (stereo not drawn)  21.3%
5. CC1(C)CC(=O)C=C(Nc2ccc3c(c2)OCCO3)C1  17.7%
6. Cc1cc(C)nc(Nc2nc(-c3ccccc3)cs2)n1  16.4%
7. CN(C)NC1=CC(=[N+]2CCCC2)CC(C)(C)C1.[I-]  14.6%
8. O=C(CN1CCN(c2cccc(Cl)c2)CC1)Nc1ccc([N+](=O)[O-])cc1C(=O)Nc1ccccc1F  14.4%
9. Cc1ccc(C)c(NC(=O)c2sc(Cl)nc2-c2ccccc2)c1  13.9%
10. CCOC(=O)N1CCN(C(=O)c2ccc(Cn3c(=S)[nH]c4ccc(Br)cc4c3=O)cc2)CC1  13.3%
11. CC(C)(C)c1cc(C(=O)NCCCn2ccnc2)cc(C(C)(C)C)c1.Cl  13.1%
12. CC(=O)Nc1ccc(Nc2ncnc3c2cnn3-c2ccccc2)cc1  12.9%
13. O=C(Nc1c[nH]c(=O)[nH]c1=O)c1ccc([N+](=O)[O-])cc1  10%
14. COc1cc(C)c(Br)cc1S(=O)(=O)NCCCN1CCOCC1  9.66%
15. Cc1ccc(C(C)C)c(OC(=O)/C=C/c2ccccc2)c1  9.52%
16. CC(=O)Nc1ccn(-c2ccccc2)n1  8.89%
17. C=CCn1c(SCc2ccccc2)nc2scc(-c3ccc(C)o3)c2c1=O  8.76%
18. COc1cc(C(=O)N2CCN(C(=O)c3ccccc3)CC2)cc(OC)c1OC  8.49%
19. COc1ccc(-c2cc(C(=O)N3CCN(S(=O)(=O)c4ccccc4)CC3)[nH]n2)cc1  8.23%
20. COc1cc(C)c(CNc2ccc(OC)c(OC)c2)cc1C  7.7%
21. CCN1CCN(C2=C(NS(=O)(=O)c3ccc(NC(C)=O)cc3)C(=O)c3ccccc3C2=O)CC1  7.39%
22. COc1ccc(C(=O)O)nc1C  5.78%
23. Cc1ccc(S(=O)(=O)N(C(=N)N)c2nc(N(C)C)nc(N(C)C)n2)cc1  4.96%
24. COc1ccc(-c2csc(N(Cc3ccccc3)C(=O)COc3ccc(Cl)cc3)n2)cc1  4.31%
25. COc1cc2c3nnc(-c4ccc(F)cc4)c-3cn(Cc3ccc(C)cc3)c2cc1OC  2.79%
26. COc1cc(C=O)ccc1OCC(=O)N1CCOCC1  2.65%
27. Cc1ccc(CC(=O)Nc2ccc([N+](=O)[O-])cc2C)cc1  0.803%
28. COc1cc(NC2c3ncccc3C(=O)N2Cc2ccco2)cc(OC)c1 (stereo not drawn)  -0.0378%
29. CCOC(=O)c1[nH]c(C)c(C(=O)OCC(=O)N2c3ccccc3CC2C)c1C (stereo not drawn)  -0.0968%
30. CC1=NN(Cc2ccccc2)C(=O)C1  -0.313%
31. COC(=O)[C@@]1(Cc2ccc(OC)cc2)[C@H]2c3cc(C(=O)N4CCCC4)n(C[C@H](O)CO)c3C[C@H]2CN1C(=O)c1ccccc1  -1.32%
32. CC1CC(=O)C2=C(C1)Nc1ccccc1N=C2 (stereo not drawn)  -4.46%
33. CCN1CCN(C2=C(NS(=O)(=O)c3ccccc3)C(=O)c3ccccc3C2=O)CC1  -5.21%
34. c1ccc2c3c([nH]c2c1)C1(CCNCC1)NCC3  -6.06%
35. COC(=O)c1nnn(-c2ccccc2)c1N  -7.91%
36. COC(=O)[C@@]1(Cc2ccc(F)cc2)[C@H]2c3cc(C(=O)N4CCCC4)n(Cc4ccc(C(F)(F)F)nc4)c3C[C@H]2CN1C(=O)c1ccccc1  -8.27%
37. CC1(C)CC(=O)C2=C(C1)Nc1ccccc1N=C2.Cl  -8.52%
38. O=C(Nc1ccn(-c2ccccc2)n1)c1ccc(Cl)cc1  -8.56%
39. CCc1ccc(NC2=NCCCS2)cc1  -9.94%
40. COc1ccc(OC)c(C2=CC(=O)C[C@H](c3ccc4c(c3)OCO4)C2)c1  -10.6%
41. Clc1ccc(SCc2nc3ccccc3[nH]2)cc1  -11.2%
42. COc1cc(/C(C)=N/NC(=O)CN2CCN(S(=O)(=O)c3ccc(C)cc3)CC2)ccc1O  -11.6%
43. Cc1ccc([N+](=O)[O-])cc1NC(=O)CN1CCCCC1  -11.7%
44. O=C(NCCS(=O)c1ccc(Cl)cc1)c1cccc(Cl)c1 (stereo not drawn)  -12.2%
45. COc1ccc(S(=O)(=O)N2CCN(C(=O)c3cc(-c4ccc(Br)cc4)n[nH]3)CC2)cc1OC  -13.5%
46. CC(=O)c1cccc(NC(=O)CSc2ccc(-c3ccccn3)nn2)c1  -13.6%
47. NC(=O)C1CCN(C2=C(NS(=O)(=O)c3ccccc3)C(=O)c3ccccc3C2=O)CC1  -13.9%
48. Cc1nnc(SCc2nnc(-c3ccccc3Br)o2)n1-c1ccccc1  -14.6%
49. C/C(=N/NC(=O)CN1CCN(S(=O)(=O)c2ccc(C)cc2)CC1)c1cccc(O)c1  -15%
50. Cc1cnc(C(=O)NCCc2ccc(Cl)cc2)cn1  -15.8%
51. Cc1ccc(S(=O)(=O)NC2=C(N3CCN(Cc4ccccc4)CC3)C(=O)c3ccccc3C2=O)cc1  -16.5%
52. Cc1ccc(C)c(N2CCN(CC(=O)Nc3ccc([N+](=O)[O-])cc3C(=O)Nc3ccccc3F)CC2)c1  -18%
53. O=C1CC(c2ccco2)CC2=C1C=Nc1ccccc1N2 (stereo not drawn)  -24.9%
54. C/C(=N/NC(=O)CN1CCN(Cc2ccccc2Cl)CC1)c1ccco1  -25.4%
55. Cc1nc2sc3c(c2c2nnc(SCC(=O)NCc4ccco4)n12)CCCC3  -28.2%
56. COc1cc2c3nnc(-c4ccc(F)cc4)c-3cn(Cc3ccc(F)cc3)c2cc1OC  -28.5%
57. C/C(=N\NC(=O)CN1CCN(c2ccc(F)cc2)CC1)c1ccco1  -30.3%
58. O=C(c1cc(-c2ccc(Br)cc2)n[nH]1)N1CCN(C(=O)c2ccccc2Br)CC1  -32.4%
59. O=C1C(NS(=O)(=O)c2ccc(Br)cc2)=C(N2CCCCC2)C(=O)c2ccccc21  -33.1%
60. O=C(CN1CCN(c2ccccn2)CC1)Nc1ccc([N+](=O)[O-])cc1C(=O)Nc1ccccc1F  -34.7%
61. CCC(C)NCC(=O)Nc1ccc([N+](=O)[O-])cc1C(=O)Nc1ccccc1F (stereo not drawn)  -34.7%
62. COC(=O)[C@@]1(Cc2ccc(OC)cc2)[C@H]2c3cc(C(=O)N4CCCC4)n(CCO)c3C[C@H]2CN1C(=O)c1ccccc1  -34.9%
63. Cn1cc(S(=O)(=O)N2CCCC2)cc1C(=O)N1CCN(c2ccccc2)CC1  -35.8%
64. COc1cc2c3nnc(-c4ccc(F)cc4)c-3cn(Cc3ccccc3)c2cc1OC  -37.1%
65. NC(=O)C1CCN(C2=C(NS(=O)(=O)c3ccc(Cl)cc3)C(=O)c3ccccc3C2=O)CC1  -38.3%
66. COCCn1c(C(=O)N2CCCC2)cc2c1C[C@H]1CN(C(=O)c3ccccc3)[C@@](Cc3ccc(F)cc3)(C(=O)OC)[C@@H]21  -39.3%
67. CCCNS(=O)(=O)c1ccc(CCC(=O)N2CCN(c3ccc(F)cc3)CC2)cc1  -43.7%
68. O=C1CC(c2ccc(F)cc2)CC2=C1C(c1ccc([N+](=O)[O-])o1)Nc1ccccc1N2 (stereo not drawn)  -47.3%
69. CC(C)CNS(=O)(=O)c1ccc(CCC(=O)N2CCN(c3ccc(F)cc3)CC2)cc1  -50.3%
70. CCOC(=O)N1CCN(CC(=O)Nc2ccc([N+](=O)[O-])cc2C(=O)Nc2ccccc2F)CC1  -50.7%
71. COC(=O)[C@@]1(Cc2ccc(F)cc2)[C@H]2c3cc(C(=O)N4CCCC4)n(CCO)c3C[C@H]2CN1C(=O)c1ccccc1  -51.4%
72. C/C(=N/NC(=O)CN1CCN(S(=O)(=O)c2ccc(C)cc2)CC1)c1ccco1  -53.7%
73. CCN1CCN(C2=C(NS(=O)(=O)c3ccc(C)cc3)C(=O)c3ccccc3C2=O)CC1  -57.1%
74. O=C1CC(c2ccccc2)CC2=C1C=Nc1ccccc1N2 (stereo not drawn)  -61%
75. CCN1CCN(C2=C(NS(=O)(=O)c3ccc(Br)cc3)C(=O)c3ccccc3C2=O)CC1  -61.5%
76. CN(C)c1cccc(NC2=CC(=[N+]3CCOCC3)CC(C)(C)C2)c1.[I-]  -65.6%
77. O=C(Nc1ccn(-c2ccccc2)n1)c1ccccc1Br  -66%
78. COC(=O)Cn1c(C(=O)N2CCCC2)cc2c1C[C@H]1CN(C(=O)c3ccccc3)[C@@](Cc3ccc(F)cc3)(C(=O)OC)[C@@H]21  -67.4%
79. C/C(=N/NC(=O)CN1CCN(S(=O)(=O)c2ccc(Br)cc2)CC1)c1ccco1  -68.9%
80. NC(=O)C1CCN(C2=C(NS(=O)(=O)c3ccc(Br)cc3)C(=O)c3ccccc3C2=O)CC1  -72.1%
81. O=C1CC(c2ccc(F)cc2)CC2=C1C=Nc1ccccc1N2 (stereo not drawn)  -72.8%
82. COc1cc(C(=O)N2CCN(C(=O)c3cc(-c4ccc(Br)cc4)n[nH]3)CC2)cc(OC)c1OC  -73.3%
83. Cc1cc([N+](=O)[O-])ccc1NC(=O)CN1CCN(Cc2ccccc2)CC1  -73.9%
84. COc1cc2c3nnc(-c4ccccc4)c-3cn(Cc3ccc(F)cc3)c2cc1OC  -76.8%
85. O=C(CN1CCN(Cc2ccccc2)CC1)Nc1ccc([N+](=O)[O-])cc1C(=O)Nc1ccccc1F  -77.5%
86. COc1cc(C(=O)N2CCN(C(=O)c3cc(-c4ccccc4)n[nH]3)CC2)cc(OC)c1OC  -77.6%
87. COc1ccc(Cn2cc3c(-c4ccc(F)cc4)nnc-3c3cc(OC)c(OC)cc32)cc1  -88.2%
